From PubChem BioAssay come the findings set out here.

Assay [1] relates to Plasmodium falciparum Sir2 (PF13_0152, Sir2A). Put plainly: pfSir2 binders on small-molecule microarrays, primary screen, biochemical, small-molecule microarray, 635 nm fluorescence (AID 1098).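 Further: score merges spot fluorescence intensity with its signal-to-noise ratio.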 As to conditions: small-molecule microarray binding, fluorescence 635 nm; higher = more signal.
Assay [2] is described as follows: small-molecule microarray binders of probe aDKK1, primary screen, biochemical, biotinylated probe, 635/667 nm fluorescence (AID 1099).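 Further: score merges 667nm spot fluorescence with signal to noise across triplicate slides.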 As to conditions: higher = more signal.
The nature of assay [3]: small-molecule microarray binders of probe aCHRDL2, primary screen, biochemical, biotinylated probe, 635/667 nm fluorescence (AID 1100). Conditions: higher = more signal.
A short description of assay [4]: splicing luciferase reporter signal modulators, primary screen, spliceosome inhibition project, cell-based, HEK293, splice +/- reporter (AID 1101).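 Further: HEK293 cells carrying a splicing-competent luciferase reporter gene; test concentration not given here.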 As to conditions: luminescence, 24 h, higher = more signal, called active from +8 up or from −8 down. In general terms: In a reporter assay the amount or activity of a reporter protein is the signal.
Assay [5] deals with Fibroblast growth factor 10 (Homo sapiens) (UniProt O15520). Nature of the assay: FGF10 binders on small-molecule microarrays, primary screen, biochemical, small-molecule microarray, 635 nm fluorescence (AID 1102). Conditions: FGF10 binding, fluorescence 635 nm, higher = more signal.
For assay [6], the system named is glycogen synthase kinase-3 (GSK3A per assay name; protocol says GSK3B). Put plainly: GSK3 binders on small-molecule microarrays, primary screen, biochemical, small-molecule microarray, 635 nm fluorescence, GSK3A (AID 1103). Further: the record names both GSK3A and GSK3B. As to conditions: small-molecule microarray binding, fluorescence 635 nm; higher = more signal.
Assay [7] deals with Epidermal growth factor receptor (Homo sapiens) (UniProt P00533). Put plainly: EGFR binders on small-molecule microarrays, primary screen, biochemical, small-molecule microarray, 635 nm fluorescence (AID 1104).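 Further: score merges 667 nm emission intensity with spot signal to noise over triplicate slides.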 As to conditions: EGFR binding, higher = more signal.
In assay [8] the target is Follistatin-related protein 3 (Homo sapiens) (UniProt O95633). Put plainly: FSTL3 binders on small-molecule microarrays, primary screen, biochemical, small-molecule microarray, 635 nm fluorescence (AID 1105).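 Further: score merges emission near 667 nm and signal to noise per printed spot across three slides.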 Conditions: FSTL3 binding, higher = more signal.
Assay [9] concerns the target Dickkopf-related protein 1 (Homo sapiens) (UniProt O94907). Nature of the assay: DKK1 binders on small-molecule microarrays, primary screen, biochemical, small-molecule microarray, 635 nm fluorescence scan (AID 1106).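 Further: score merges emission near 667 nm with signal to noise over three replicate slides.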 Conditions: DKK1 binding, higher = more signal.
For assay [10], the system named is Inhibin beta A chain (activin A). Nature of the assay: INHBA (activin A) binders on microarrays, primary screen, biochemical, small-molecule microarray, 635 nm fluorescence scan (AID 1107).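 Further: mouse activin A protein probed at 4.33 µg/mL on printed slides; score merges bound-protein fluorescence near 667 nm with spot signal-to-noise.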 As to conditions: small-molecule microarray binding, higher = more signal.
Assay [11] has as its system Human papillomavirus type 1a protein E7 (residues 44-93). Nature of the assay: HPV1a E7 fragment binders on microarrays, primary screen, biochemical, small-molecule microarray, residues 44-93, 635 nm fluorescence (AID 1108).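 Further: E7 fragment applied at 1 µg/mL in TBST for 1 h at 4 C; score combines spot fluorescence with its signal to noise ratio.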 As to conditions: small-molecule microarray binding, fluorescence 635 nm; higher = more signal.
Assay [12] is described as follows: modulators of HCV replicon luciferase signal, primary screen, HCV replication inhibitor project, Huh7 cells, luciferase reporter (AID 1109).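 Further: huh7 hepatoma cells harbouring a luciferase neomycin HCV replicon reporter; luciferase luminescence as measure of HCV replicon replication; test concentration not given here.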 As to conditions: 48 h, higher = more signal. On the technique in general: Replicon systems follow genome replication, usually without infectious particles.
Assay [13] deals with Left-right determination factor 2 (Homo sapiens) (UniProt O00292). Put plainly: LEFTY2 binders on small-molecule microarrays, primary screen, biochemical, small-molecule microarray, 635 nm fluorescence scan (AID 1110). Conditions: LEFTY2 binding, higher = more signal.
The target of assay [14] is Calmodulin-1 (Homo sapiens) (UniProt P0DP23). Nature of the assay: CALM1 binders on microarrays, EGTA buffer, profiling panel, biochemical, small-molecule microarray, Cy5-labelled CALM1 (AID 1111).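 Further: labelled calmodulin applied in Tris saline Tween buffer holding calcium plus EGTA and DTT.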 Conditions: Cy5-CALM1 binding fluorescence, higher = more signal.
Assay [15] has the same target. Put plainly: calcium-bound CALM1 binders on microarrays, profiling panel, artefact control for SMM control-protein annotation, biochemical, small-molecule microarray, Cy5-labelled CALM1, plus calcium (AID 1112).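 Further: score merges spot fluorescence with signal to noise from triplicate slides.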 Conditions: Cy5-CALM1 binding fluorescence, higher = more signal.
Assay [16] can be described thus: small-molecule microarray binders of probe aWnt5a, primary screen, biochemical, biotinylated probe, 635/667 nm fluorescence (AID 1113).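 Further: score merges 667 nm fluorescence intensity with signal-to-noise per printed feature.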 As to conditions: higher = more signal.
Assay [17] in a line: small-molecule microarray binders of probe aShh, primary screen, biochemical, biotinylated probe, 635/667 nm fluorescence (AID 1114).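 Further: probe is biotin-labelled aShh protein from a stem cell growth factor screen; measures binding of labelled protein to compounds printed on the slide; score merges feature fluorescence at 667 nm with signal-to-noise.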 As to conditions: higher = more signal.
The nature of assay [18]: small-molecule microarray binders of probe aNog, primary screen, biochemical, biotinylated probe, 635/667 nm fluorescence (AID 1115).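 Further: probe is biotinylated aNog protein used at 0.15 µg/mL for 1 h at 4 C; z-score combines 667 nm fluorescence of each spot with its signal to noise.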 As to conditions: higher = more signal.
For assay [19], the target named is Torsin-1A-interacting protein 1 (Homo sapiens) (UniProt Q5JTV8). Nature of the assay: LAP1 binders from COS7 cell lysate, primary screen, small-molecule microarray, 635/667 nm fluorescence (AID 1116). As to conditions: COS7-hLAP1 lysate binding, 635 nm fluorescence, higher = more signal.
In assay [20] the target is Alpha-bungarotoxin (Bungarus multicinctus) (UniProt P60615). Nature of the assay: alpha-bungarotoxin binders on microarray, profiling panel, artefact control for SMM control protein annotation, biochemical, small-molecule microarray, Alexa647 label, 635/667 nm fluorescence (AID 1117). Conditions: alpha-BTX-A647 binding fluorescence, higher = more signal.

Active and inactive are the calls of the source.

Sequence of Epidermal growth factor receptor (Homo sapiens) (P00533 whole entry, looked up): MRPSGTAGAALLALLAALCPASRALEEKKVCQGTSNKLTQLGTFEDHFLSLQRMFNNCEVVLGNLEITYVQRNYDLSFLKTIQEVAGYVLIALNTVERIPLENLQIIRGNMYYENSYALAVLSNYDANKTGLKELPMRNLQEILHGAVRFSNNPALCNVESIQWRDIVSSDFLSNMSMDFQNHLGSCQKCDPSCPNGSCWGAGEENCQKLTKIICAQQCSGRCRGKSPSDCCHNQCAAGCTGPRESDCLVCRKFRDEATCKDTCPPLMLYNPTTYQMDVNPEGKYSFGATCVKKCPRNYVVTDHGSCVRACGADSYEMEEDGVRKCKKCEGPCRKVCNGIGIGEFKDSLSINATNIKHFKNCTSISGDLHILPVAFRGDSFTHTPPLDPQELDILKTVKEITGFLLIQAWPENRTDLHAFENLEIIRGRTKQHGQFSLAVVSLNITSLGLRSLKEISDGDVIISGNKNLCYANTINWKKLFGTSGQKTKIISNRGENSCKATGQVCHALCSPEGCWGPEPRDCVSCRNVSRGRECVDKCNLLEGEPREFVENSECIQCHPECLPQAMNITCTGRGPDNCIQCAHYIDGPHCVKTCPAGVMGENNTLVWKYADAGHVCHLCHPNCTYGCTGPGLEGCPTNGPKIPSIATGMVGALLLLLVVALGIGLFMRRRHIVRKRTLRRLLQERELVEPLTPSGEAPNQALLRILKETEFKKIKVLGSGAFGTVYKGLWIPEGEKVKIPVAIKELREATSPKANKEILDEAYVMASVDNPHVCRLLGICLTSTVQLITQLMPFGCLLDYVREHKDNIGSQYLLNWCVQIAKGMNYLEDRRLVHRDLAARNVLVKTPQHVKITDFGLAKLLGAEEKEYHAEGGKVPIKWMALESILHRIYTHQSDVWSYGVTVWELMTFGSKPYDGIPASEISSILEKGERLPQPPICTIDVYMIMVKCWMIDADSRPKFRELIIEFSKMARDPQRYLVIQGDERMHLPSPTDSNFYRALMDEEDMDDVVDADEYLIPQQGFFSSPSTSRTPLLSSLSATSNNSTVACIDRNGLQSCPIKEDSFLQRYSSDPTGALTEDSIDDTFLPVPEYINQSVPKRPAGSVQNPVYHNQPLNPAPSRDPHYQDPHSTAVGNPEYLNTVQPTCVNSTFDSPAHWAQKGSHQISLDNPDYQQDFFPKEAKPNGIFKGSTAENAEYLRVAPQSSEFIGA
Sequence of Fibroblast growth factor 10 (Homo sapiens) (O15520 whole entry, looked up): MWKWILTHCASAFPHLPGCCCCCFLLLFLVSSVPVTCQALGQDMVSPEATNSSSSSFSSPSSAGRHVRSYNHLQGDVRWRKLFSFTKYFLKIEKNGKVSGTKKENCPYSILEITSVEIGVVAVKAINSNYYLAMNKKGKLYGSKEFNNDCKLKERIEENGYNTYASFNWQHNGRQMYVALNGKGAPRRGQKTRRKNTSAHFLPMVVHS
Sequence of Left-right determination factor 2 (Homo sapiens) (O00292 whole entry, looked up): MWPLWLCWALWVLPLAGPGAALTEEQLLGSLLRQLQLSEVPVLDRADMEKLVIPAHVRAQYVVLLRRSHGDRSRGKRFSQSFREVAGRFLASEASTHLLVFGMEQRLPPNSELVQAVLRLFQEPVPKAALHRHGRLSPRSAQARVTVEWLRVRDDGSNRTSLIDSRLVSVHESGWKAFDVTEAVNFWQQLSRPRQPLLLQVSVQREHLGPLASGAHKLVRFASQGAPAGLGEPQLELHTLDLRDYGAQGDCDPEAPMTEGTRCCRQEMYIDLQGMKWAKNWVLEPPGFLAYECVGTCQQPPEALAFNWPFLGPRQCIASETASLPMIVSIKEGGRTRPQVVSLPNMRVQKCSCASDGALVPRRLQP
Sequence of Dickkopf-related protein 1 (Homo sapiens) (O94907 whole entry, looked up): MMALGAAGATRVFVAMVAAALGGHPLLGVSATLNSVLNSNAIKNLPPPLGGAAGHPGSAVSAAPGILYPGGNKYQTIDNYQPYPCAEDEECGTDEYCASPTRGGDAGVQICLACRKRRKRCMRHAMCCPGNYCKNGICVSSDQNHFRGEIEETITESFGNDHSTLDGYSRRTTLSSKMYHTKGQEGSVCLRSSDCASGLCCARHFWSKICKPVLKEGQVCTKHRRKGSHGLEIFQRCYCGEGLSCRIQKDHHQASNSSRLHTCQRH
Sequence of Torsin-1A-interacting protein 1 (Homo sapiens) (Q5JTV8 whole entry, looked up): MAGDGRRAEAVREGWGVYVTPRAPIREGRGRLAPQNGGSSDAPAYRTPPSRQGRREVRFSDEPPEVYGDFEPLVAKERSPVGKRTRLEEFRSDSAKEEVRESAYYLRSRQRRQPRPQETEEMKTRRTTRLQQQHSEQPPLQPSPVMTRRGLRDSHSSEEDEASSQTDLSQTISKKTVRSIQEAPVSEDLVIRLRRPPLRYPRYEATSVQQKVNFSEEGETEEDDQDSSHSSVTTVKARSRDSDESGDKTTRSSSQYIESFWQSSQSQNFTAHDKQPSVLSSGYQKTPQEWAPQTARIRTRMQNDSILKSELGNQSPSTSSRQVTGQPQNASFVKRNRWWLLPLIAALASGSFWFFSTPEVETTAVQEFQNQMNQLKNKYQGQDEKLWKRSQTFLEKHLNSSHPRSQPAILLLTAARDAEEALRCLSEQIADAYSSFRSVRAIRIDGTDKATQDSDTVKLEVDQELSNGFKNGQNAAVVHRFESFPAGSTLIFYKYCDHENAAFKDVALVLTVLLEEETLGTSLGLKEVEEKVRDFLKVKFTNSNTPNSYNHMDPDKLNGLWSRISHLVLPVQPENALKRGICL
Sequence of Alpha-bungarotoxin (Bungarus multicinctus) (P60615 whole entry, looked up): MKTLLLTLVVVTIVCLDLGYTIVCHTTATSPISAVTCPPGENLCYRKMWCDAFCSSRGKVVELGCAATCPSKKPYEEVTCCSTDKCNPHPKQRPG
Sequence of Follistatin-related protein 3 (Homo sapiens) (O95633 whole entry, looked up): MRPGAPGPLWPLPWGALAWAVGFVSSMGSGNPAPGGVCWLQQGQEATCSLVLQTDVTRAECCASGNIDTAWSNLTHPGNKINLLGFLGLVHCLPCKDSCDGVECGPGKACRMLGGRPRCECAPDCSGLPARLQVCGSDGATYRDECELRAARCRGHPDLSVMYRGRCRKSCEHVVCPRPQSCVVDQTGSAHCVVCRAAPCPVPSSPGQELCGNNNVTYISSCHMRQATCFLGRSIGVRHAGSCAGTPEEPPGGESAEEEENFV

On to `CO[C@H]1O[C@H](CO)[C@@H](OC(=O)Nc2ccccc2-c2ccccc2)[C@H](OC(=O)Nc2ccccc2-c2ccccc2)[C@@H]1OC(=O)Nc1ccccc1-c1ccccc1`, for which the composite z-score in assay [1] is 1.63; in assay [2], 0.408; in assay [3] it was 0.625; in assay [5], 1.43; in assay [6], 1.12; in assay [7], -0.168. Further, the composite z-score came out at 1.03 in assay [8]; 0.208 in [9]; 0.0923 in [10]; 0.538 in [11]; 0.292 in assay [13]; 1.74 in [14]. Besides, the composite z-score in assay [15] is 0.459; in assay [16], -0.0196; in [17], -0.0769; in assay [18], 0.799; in [19], 0.146; in [20], 0.818. Also, the z-score was 0.389 (inactive) in assay [4] and -1.77 in [12].
`O=C1OCCC=C[C@H]2OC34C=CCN(c5ccc(Cl)cc5)C(=O)[C@H]3N(CCCO)C(=O)[C@@H]4C12` (stereo not given in full): the composite z-score is -0.41 in [1]; -0.227 in [2]; 0.0093 in assay [3]; 0.0364 in [5]; -1.4 in assay [6]; -0.522 in assay [7]. Further, the composite z-score in assay [8] is -0.181; in assay [9] it was -0.455; in assay [10] it was 1.52; in [11], -0.726; in assay [13], -0.131; in assay [14], 0.0745. In addition, the composite z-score in assay [15] is 0.168; in [16], -0.182; in [17], -0.186; in [18], 0; in [19], -0.421; in assay [20], 0.275. Further, the z-score in assay [4] was -1.29 (inactive); in [12], -1.04.
Consider `O=c1cccc(-c2ccccc2Cl)o1`, for which the composite z-score in assay [1] is -0.462; in assay [2], -0.0639; in [3], -0.456; in assay [5] it was 0.425; in assay [6], 0.0083; in assay [7] it was 0.0031. The composite z-score in [8] was -0.0893; in assay [9], 0.157; in [10], 0.747; in [11] it was 0.201; in assay [13], -0.12; in assay [14], -0.559. Besides, the composite z-score was -0.503 in assay [15]; -0.124 in assay [16]; 0.0952 in assay [17]; -0.593 in [18]; 0.21 in assay [19]; -0.183 in [20]. For the same molecule, the z-score in [4] was 0.477 (inactive); in [12] it was -0.143.
As for `COCCCNC(=O)[C@@H]1c2ccccc2C(=O)N(Cc2ccccc2)[C@H]1c1ccc(CO)cc1`, the composite z-score in assay [1] turned out to be 0.698; in [2] it was 0.698; in assay [3], 0.655; in assay [5], 0.223; in assay [6], 0.437; in [7], 0.851. Further, the composite z-score in [8] was 0.197; in assay [9], 0.549; in assay [10] it was 0.353; in [11], 0.364; in assay [13] it was 0.221; in assay [14] it was -0.448. Also, the composite z-score in assay [15] is 0.004; in [16], 0.0215; in [17] it was 0.131; in assay [18], -0.69; in [19] it was 1.32; in assay [20], -0.222. The z-score in [4] is -0.403 (inactive); in [12], -0.719.
`CC(=O)n1cc(C(O)C2C=CC3C(=O)NC(=O)C3N2Nc2ccccn2)c2ccccc21` (stereo not given): the composite z-score was 0.452 in [1]; -0.0908 in assay [2]; 0.0413 in assay [3]; 0.168 in [5]; 0.0973 in assay [6]; 0.523 in assay [7]. In addition, the composite z-score is 0.225 in assay [8]; 0.339 in assay [9]; 0.709 in [10]; -0.0484 in assay [11]; 0.0729 in assay [13]; -0.2 in [14]. The composite z-score in assay [15] was -0.36; in [16], -0.124; in [17], -0.138; in assay [18] it was -0.0615; in assay [19] it was -0.19; in [20] it was 0.751. In addition, the results for the z-score in assay [4] and in [12] were 2.28 (inactive) and -0.75, respectively.
